Source: PubChem
Rows were chosen to be rich in hits. Some 9.3% of all compounds tested hit in one or more screens of this group.
ELG1 repair inh: blocks ELG1-dependent DNA repair in HEK293T cells | HEK293T ELG1-luciferase reporter, luminescence, 16 h; DNA damage induced by 5-fluorouridine | Potency, µM (highest dose often 46.1 µM), usual class: inhibitors | 330,000 compounds, 2.3% hits | AID 504467; further: nearly all actives have a fitted effect of over 55% in size
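DMSO vehicle served as the neutral condition. Each well held 2,000 cells given 5-fluorouridine plus compound; after 16 hr at 37 °C/5% CO2, ONE-Glo was added and luciferase measured 30 min later.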
NPC1 promoter act: activates the NPC1 promoter; Huh7 NPC1 promoter luciferase reporter, 24 h; Potency, µM (doses to about 9.22 µM), usual class: activators; 320,000 compounds, 2.4% hits; further: nearly all actives have a fitted effect of over 60% in size
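Luminescence from an NPC1 promoter-driven luciferase reporter in stably transfected Huh7 cells was measured after 24 h compound treatment at 37 °C, followed by 10 min ambient incubation with luciferase detection reagent.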
FLuc counter: counter-screen for miR-21 project: firefly luciferase inhibitors or activators | 360,000 compounds, 6.9% hits | purified FLuc, Km substrates, luminescence inhibition | Potency, µM (highest dose often 57.5 µM), most hits filed as inhibitors; further: nearly all actives have a fitted effect of over 55% in size
Target sequence (P08659 whole entry, looked up): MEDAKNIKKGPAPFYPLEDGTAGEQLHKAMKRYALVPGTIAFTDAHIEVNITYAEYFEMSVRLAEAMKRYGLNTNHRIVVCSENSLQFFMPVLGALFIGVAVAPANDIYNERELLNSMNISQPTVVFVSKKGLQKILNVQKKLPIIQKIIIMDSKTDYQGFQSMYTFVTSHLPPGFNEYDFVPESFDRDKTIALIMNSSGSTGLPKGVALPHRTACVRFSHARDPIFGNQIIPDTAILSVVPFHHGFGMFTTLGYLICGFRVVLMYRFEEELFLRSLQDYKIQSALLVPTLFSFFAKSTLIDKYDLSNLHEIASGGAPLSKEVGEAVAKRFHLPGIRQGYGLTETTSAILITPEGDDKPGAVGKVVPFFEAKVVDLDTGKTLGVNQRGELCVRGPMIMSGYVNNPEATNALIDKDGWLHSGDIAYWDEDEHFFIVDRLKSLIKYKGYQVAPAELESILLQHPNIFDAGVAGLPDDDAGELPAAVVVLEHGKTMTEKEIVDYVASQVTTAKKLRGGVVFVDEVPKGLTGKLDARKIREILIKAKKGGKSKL
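Purified P. pyralis luciferase, 10 nM final, with Km-level 10 uM D-luciferin and 10 uM ATP in 50 mM Tris acetate pH 7.5, 10 mM Mg acetate, 0.01% Tween-20, 0.05% BSA; 6-point qHTS titration about 60 µM downward; luminescence read.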
Rab9 prom act: Rab9 promoter activation; 320,000 compounds, 2.8% hits; Huh7 Rab9 promoter-luciferase reporter, luminescence, 24 h; Potency, µM (highest dose often 9.22 µM), most hits filed as activators; further: nearly all actives have a fitted effect of over 60% in size
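Luminescence from Amplite-detected luciferase (10 minutes, ambient) reports Rab9 promoter activation. Before that, stable Rab9-luciferase Huh7 cells (1500/well, reduced-serum OP-MEM I plus 10% FBS) were exposed to compound for 24 hours at 37C.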
ELG1 genotox: genotoxicity induction in ELG1-luciferase HEK293T cells; AID 504466; Potency, µM (highest dose often 46 µM), usual class: activators; HEK293T ELG1-luciferase reporter, luminescence, 16 h; 330,000 compounds, 1.3% hits; further: nearly all actives have a fitted effect of over 60% in size
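Luminescence read-out: rising ELG1-luciferase signal, reflecting elevated ELG1 protein under genetic stress, flags genotoxic compounds. Cells were treated for 16 hr at 37 °C before ONE-Glo detection.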
SMN2 splice up: increases expression of the SMN2 splice variant; 210,000 compounds, 2.8% hits; Potency, µM (titrated, usually from 46.1 µM), hits mostly activators; HEK293 SMN2-luciferase splicing reporter, luminescence, 30-36 h; further: nearly all actives have a fitted effect of over 55% in size
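HEK293 cells carry an SMN2 […]–luciferase reporter in which exon 7 inclusion puts luciferase in frame. Cells were plated 10-12 h before compound addition, then incubated 30-36 h at 37C. ONE-Glo luminescence was read; sodium butyrate at 4.5 mM final served as control.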
Of the large screens only hits and unclear results are named; the others gave an inactive call. The call rests on the fitted dose curve; in most records, active means well fitted curve in the direction sought with a large enough effect; inconclusive means small, poorly fitted or top-dose-only effect, or another doubt; inactive means no such curve, though single readings can be large; an effect the other way counts as inactive or inconclusive.

O=C(C1CCCN(S(=O)(=O)c2ccccc2)C1)N1CCCc2ccccc21 (stereo unspecified)	ELG1 repair inh 23µM
CN(Cc1ccccc1)Cc1c(F)cccc1F	SMN2 splice up 1.4µM
COCCn1c(=NC(=O)c2ccc(S(=O)(=O)N3CCCc4ccccc43)cc2)sc2cc(S(C)(=O)=O)ccc21	none
N#Cc1c(NC(NC(=O)c2ccco2)C(=O)c2ccccc2)sc2c1CCCC2 (stereo unspecified)	none
COC(=O)c1c(NC(=O)/C=C/C(=O)O)sc(C)c1-c1ccc(C)cc1	FLuc counter inconclusive
Cc1ccc(C(=O)O)cc1NS(=O)(=O)c1ccc2ccccc2c1	none (no result: SMN2 splice up)
O=C(NCc1cccnc1)C(=O)Nc1nc2ccccc2s1	ELG1 repair inh inconclusive, FLuc counter 15.1µM, ELG1 genotox inconclusive
COc1c(C)cc(Br)cc1C(=O)NCc1cccnc1	none
CCN1C(=O)/C(=C\c2cccc(OC(=O)c3ccco3)c2)SC1=S	none (no result: SMN2 splice up)
COc1ccc(/C=N/NC(=O)c2ccccc2Cl)cc1CSc1nc2ccccc2s1	ELG1 genotox inconclusive
COc1ccc(N2CCN(C(=O)CSc3nnc4c(C)cc5ccccc5n34)CC2)cc1	ELG1 repair inh 23µM
O=C1C2C(C(=O)N1/N=C/c1cccc([N+](=O)[O-])c1)C1C=CC2C12CC2 (stereo unspecified)	ELG1 repair inh inconclusive, NPC1 promoter act inconclusive, FLuc counter 7.6µM, Rab9 prom act inconclusive, ELG1 genotox inconclusive
CC1(C)Cc2c(sc(NC(=O)c3ccccc3)c2C(=O)O)CO1	ELG1 repair inh inconclusive, NPC1 promoter act inconclusive, FLuc counter 6.7µM, Rab9 prom act inconclusive, SMN2 splice up inconclusive
O=c1c2ccccc2nc2c3ccccc3c(NCc3cccnc3)nn12	ELG1 repair inh inconclusive, FLuc counter inconclusive
C=CCn1c(C)cc(C(=O)CSc2n[nH]c(N)n2)c1C	ELG1 repair inh inconclusive, FLuc counter 19µM, ELG1 genotox 15µM, SMN2 splice up inconclusive
O=C(c1ccccc1)N1CCSc2sccc2C1=O	ELG1 repair inh inconclusive, NPC1 promoter act inconclusive, FLuc counter 24µM, Rab9 prom act inconclusive
COc1ccc(-c2cc(C(=O)N3CCc4ccccc4C3)no2)cc1	FLuc counter 17µM
Cc1ccc(CN(C(=O)c2cc(=O)c3cc(Cl)c(C)cc3o2)C2CCS(=O)(=O)C2)cc1 (stereo unspecified)	none
COc1ccc(NC(=O)C2CCN(S(=O)(=O)c3ccc4c(c3)NC(=O)CO4)CC2)cc1	none (no result: SMN2 splice up)
CCOc1ccc(/C=C/C(=O)NCc2ccccc2)cc1	ELG1 repair inh inconclusive, FLuc counter 15µM
COCCCNc1nc(-c2ccncc2)nc2ccccc12	ELG1 repair inh 18µM
O=C(N/N=C/c1cccc(OC(=O)c2ccc3c(c2)OCO3)c1)c1cncc(Br)c1	Rab9 prom act inconclusive, SMN2 splice up 16µM
CC1CCCCN1C(=O)CCn1c(=O)oc2ccccc21 (stereo unspecified)	none (no result: SMN2 splice up)
CCC(=O)NCCNC(=O)c1c(SC)nsc1SC	none
CC(=O)c1ccc(OCC(O)CN(C)CCOc2ccc(Br)cc2)cc1 (stereo unspecified)	ELG1 repair inh inconclusive (no result: SMN2 splice up)
CCOC(=O)c1cc2c3ccccc3n(CC)c2nc1N	none
N#C/C(=C\c1ccc(N2CCCC2)c([N+](=O)[O-])c1)c1nc2ccccc2[nH]1	ELG1 repair inh inconclusive, NPC1 promoter act inconclusive, FLuc counter 5.4µM, Rab9 prom act inconclusive
COc1cccc(/C=N/Nc2nn3cnnc3c3ccccc23)c1O	none
O=C(c1ccccc1)c1cccc(NC(=O)c2ccco2)c1	ELG1 repair inh inconclusive, FLuc counter 26.9µM, Rab9 prom act 3.98µM, ELG1 genotox inconclusive
CCOC(=O)c1c(O)c2c([nH]c1=O)CCCC2	none (no result: SMN2 splice up)
CCOc1ccc2nc(N3C(=O)/C(=C/c4ccccc4)NC3=S)sc2c1	ELG1 repair inh inconclusive, NPC1 promoter act inconclusive, FLuc counter 6.01µM, Rab9 prom act inconclusive, ELG1 genotox inconclusive (no result: SMN2 splice up)
CCCCNc1cc(C)nc(NCc2ccccc2)n1	ELG1 repair inh 15µM
O=C(Nc1nccs1)c1cccc(NC(=O)c2ccco2)c1	ELG1 repair inh 23.1µM, FLuc counter inconclusive
COC(=O)c1c(NC(=O)CN(C)CC(=O)Nc2ccc(C)cc2)sc2c1CCC(C)C2 (stereo unspecified)	ELG1 repair inh inconclusive (no result: SMN2 splice up)
Cc1ccc(C[n+]2cc(-c3ccc(Cl)cc3)n3c2CCC3)cc1	ELG1 repair inh 4.6µM (no result: SMN2 splice up)
COC(=O)c1cn(CC(=O)Nc2ccccc2C)c2ccccc12	none (no result: SMN2 splice up)
CNC(=O)Nc1ccc(C2SCCS2)cc1	ELG1 repair inh inconclusive, FLuc counter 17µM (no result: SMN2 splice up)
O=C(N/C(=C/c1cccs1)c1nc2ccccc2[nH]1)c1ccccc1	none
COc1ccc(-c2cc(C(=O)N3CCN(c4ccccc4OC)CC3)no2)cc1	ELG1 repair inh inconclusive, FLuc counter inconclusive (no result: SMN2 splice up)
Cc1ccc(O)c(NC(=O)CCS(=O)(=O)c2nc(-c3cccs3)cc(C(F)(F)F)n2)c1	none (no result: ELG1 repair inh, NPC1 promoter act, Rab9 prom act, ELG1 genotox)
CCNC(=S)NNC(=O)c1cc(-c2ccc(OC)cc2)nc2ccccc12	ELG1 repair inh inconclusive, NPC1 promoter act inconclusive, FLuc counter 0.0757µM, Rab9 prom act inconclusive, ELG1 genotox inconclusive, SMN2 splice up 7.94µM
COc1ccc(CCN(C)C(=O)CNC(=O)c2ccc3c(c2)OCO3)cc1OC	none (no result: SMN2 splice up)
COc1ccc(CCNc2oc(Cc3cccc4ccccc34)nc2C#N)cc1OC	ELG1 repair inh 16µM
COc1ccc(CC2S/C(=N/N=C/c3ccc(O)cc3)NC2=O)cc1 (stereo unspecified)	ELG1 repair inh inconclusive, FLuc counter 0.43µM, Rab9 prom act inconclusive, ELG1 genotox inconclusive
